# In PubChem BioAssay AID602229 (The Scripps Research Institute Molecular Screening Center, 2012):
# In all, about 360,000 compounds went through this assay and about 1,300 (0.36%) were called active. This is one part of a sample in which actives are shown more often than they occur. Values without a mark were called inactive.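 How the source made its calls: active means inhibition above the mean of all tested compounds plus 3 SD (cut at about 70% in these data); inactive means the rest.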
# Biological target: Photoreceptor-specific nuclear receptor (Homo sapiens) (UniProt Q9Y5X4)
# Test: NCOR release from NR2E3 in cells – cell-based, luminescence, CHO-S, Gal4-NCOR/VP16-NR2E3, primary screen (AID 602229);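 further: 0% = DMSO with NR2E3 transfected cells and 100% = cells lacking NR2E3 construct; higher means lower luciferase signal from less NR2E3 corepressor binding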
# Details: CHO-S Gal4-NCOR/VP16-NR2E3 two-hybrid, luciferase; at 3.98 µM; hits give high values
# Chain of Photoreceptor-specific nuclear receptor (Homo sapiens) (Q9Y5X4 whole entry, looked up, the tested form may be a part): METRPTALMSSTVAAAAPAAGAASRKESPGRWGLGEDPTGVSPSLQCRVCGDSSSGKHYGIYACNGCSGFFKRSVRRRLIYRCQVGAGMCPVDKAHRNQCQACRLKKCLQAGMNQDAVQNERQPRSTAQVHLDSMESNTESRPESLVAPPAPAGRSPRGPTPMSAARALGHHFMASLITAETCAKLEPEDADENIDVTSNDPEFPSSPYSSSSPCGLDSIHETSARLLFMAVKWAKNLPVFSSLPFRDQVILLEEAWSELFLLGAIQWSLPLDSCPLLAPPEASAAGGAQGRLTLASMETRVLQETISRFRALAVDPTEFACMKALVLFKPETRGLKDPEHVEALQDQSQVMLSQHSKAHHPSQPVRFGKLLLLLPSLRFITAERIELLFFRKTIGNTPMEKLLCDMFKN
row,SMILES,inhibition
1,CN(C)P(=S)(Nc1ccccc1)C(Cl)(Cl)Cl (stereo not given),5.18%
2,CC(C)CN1Cc2cc(N3CCCCC3)ccc2-n2nncc2C1,3.03%
3,COc1cccc(-c2nc3ccc(N4CCN(C)CC4)cc3[nH]2)c1,-20.1%
4,CC(=NCC1CCCO1)c1c(O)n(-c2ccccc2)c(=O)[nH]c1=O (stereo not given),0.24%
5,COC(=O)C1=C(c2ccc(F)cc2OCc2ccccc2)C[C@@H]2CC[C@H]1N2C(=O)NCc1ccc(C(C)(C)C)cc1,8.82%
6,CCC(C)(O)C(=O)OC1C(=O)OC2CC3C(C)=CC(=O)C(O)C3(C)C3C4(O)OCC23C1C(C)C4O (stereo not given),99% (active)
7,Nc1ccc(Cc2ccc(N)c(Cl)c2)cc1Cl,-10.5%
8,COC(=O)N(c1ccc(OC)cc1)P1(=S)OCCC(C)O1 (stereo not given),-15.4%
9,CCC(=O)OC(Cc1ccccc1)(c1ccccc1)C(C)CN(C)C (stereo not given),-18.8%
10,CCCCCCCCCCCCn1ccc(=N)cc1,94% (active)
11,Cn1c(O)c(C(=Nc2ccc(F)cc2)c2ccccc2)c(=O)n(C)c1=O,-24.4%
12,Cc1nn(-c2ccccc2)c(C)c1NC(=O)COC(=O)Cc1ccccc1,8.66%
13,CC(=O)OC1C2(CC3N4C(=O)C5(CO)SSC4(CC31O)C(=O)N5C)OC(C)C(C)(C)C2=O (stereo not given),99.4% (active)
14,COc1ccc(Br)cc1CNCCc1cccc(Cl)c1,24.3%
15,CNC(=O)N(C)c1nnc(C(C)(C)C)s1,-10.2%
